AC50 and outcome data for 39 compounds are collected here from PubChem BioAssay (EPA / NIEHS).

The term AC50 denotes the concentration giving half of the maximal activity seen.

A structure can be active in one record and inactive in another. The source made the active and inactive calls. The calls were made as follows: active = hit-call score of the fitted dose curve at least 0.9, where 1 is the maximum; inactive = score below 0.9.

Read-out in this experiment: Monokine induced gamma interferon (MIG), CXCL9 (gene 4283)
The experiment is described as follows: BSK_BE3C_MIG: BioMAP Diversity Plus: BE3C Assay for Monokine induced gamma interferon (MIG) Biomarker Activity (AID 2283035). To be noted: primary human bronchial epithelial cells; actives raise or lower the signal. As for the experimental part:
BSK_BE3C is a cell-based, multiplexed-readout assay that uses bronchial epithelial cell, a human lung primary cell, with measurements taken at 24 hours after chemical dosing in a 96-well plate.BSK_BE3C_MIG is an assay component measured in the BSK_BE3C assay. It measures MIG antibody related to regulation of gene expression using ELISA technology.Data from the assay component BSK_BE3C_MIG was analyzed into 1 assay endpoint. This assay endpoint, BSK_BE3C_MIG, was analyzed with bidirectional fitting relative to DMSO as the negative control and baseline of activity. Using a type of binding reporter, gain or loss-of-signal activity can be used to understand changes in the signaling as they relate to the gene CXCL9. Furthermore, this assay endpoint can be referred to as a primary readout, because this assay has produced multiple assay endpoints where this one serves a signaling function. To generalize the intended target to other relatable targets, this assay endpoint is annotated to the cytokine intended target family, where the subfamily is chemotactic factor.
The levels of cell surface (or secreted, indicated by the prefix "s") biomarker endpoints were measured by ELISA. Overt cytotoxicity to cells in confluent adherent cultures (all systems other than the BT system) was assessed by measuring total protein levels using sulforhodamine B (SRB) staining in parallel cultures at the time of biomarker measurements, indicated as SRB endpoints. For proliferation assays for adherent cell types, individual cell types are cultured at sub-confluence and relative cell numbers quantified by SRB staining at time points optimized for each system (48 h: 3C and CASM3C systems; 72 h: BT and HDF3CGF systems; 96 h: SAg system). SRB was performed by staining cells with 0.1% SRB after fixation with 10% TCA and reading wells at 560 nm.Viability and proliferation of PBMC (T cells) was quantified by Alamar Blue reduction for the SAg and BT systems. For PBMC viability (referred to as PBMC Cytotoxicity within the assay endpoint names), cells were plated (75,000/well in a 96-well plate) and then chemical samples added for 1 h before addition of activators, SEB and TSST-1 (20 ng/mL final concentration each). Cells were incubated for 90 h. Then, Alamar Blue (20 uL/well) (Invitrogen, Cat DAL1100) was added for 6 h, and the plates were read with a fluorescence microplate reader at 546/580 nm (excitation/emission). For PBMC proliferation, cells were plated and activated as above but incubated for only 16 h prior to addition of Alamar Blue. Plates were read after 6 h.
On to `CC(C)(C)C(O)/C(=C\c1ccc(Cl)cc1Cl)n1cncn1` (stereo not given), for which the AC50 is 35.1 µM (active).
On to `O=C(O)COc1ccc(Cl)cc1Cl`, for which the outcome was inactive.
As to `C[C@H]1[C@H](c2ccc(Cl)cc2)SC(=O)N1C(=O)NC1CCCCC1`, the outcome was inactive.
On the same count and under the same terms, in the case of `COP(=S)(OC)Oc1ccc([N+](=O)[O-])cc1` it was “inactive”.
For the compound `O=S1OCC2C(CO1)C1(Cl)C(Cl)=C(Cl)C2(Cl)C1(Cl)Cl` (stereo not given), the AC50 is 34.4 µM (active).
With `COc1nn(CSP(=S)(OC)OC)c(=O)s1`, the outcome was inactive.
For `CC(C)OC(=O)Nc1cccc(Cl)c1`, the outcome was inactive.
Turning to `CCC(C)(C)C(=O)OC1=C(c2ccc(Cl)cc2Cl)C(=O)OC12CCCCC2`, the concentration at half-maximal activity (AC50) was 34.2 µM (active).
Consider `O=S(=O)(O)C(F)(F)C(F)(F)C(F)(F)C(F)(F)C(F)(F)C(F)(F)C(F)(F)C(F)(F)F`, for which the concentration at half-maximal activity (AC50) was 43.3 µM (active) [middle of 4 runs] and the result was inactive.
On to `CCOc1nc(NC)nc(NC(=O)NS(=O)(=O)c2ccccc2C(=O)OC)n1`, for which the outcome was inactive.
For the compound `Cc1[nH]c(=O)n(C(C)(C)C)c(=O)c1Cl`, the result was inactive.
Consider `OCCOc1ccccc1`, for which the outcome was inactive.
As to `CC1(C)C(C=C(Cl)Cl)C1C(=O)OC(C#N)c1ccc(F)c(Oc2ccccc2)c1` (stereo not given), the outcome was inactive.
In the case of `CN1CSC(=S)N(C)C1`, the result was inactive.
As for `Oc1cc(Cl)ccc1Oc1ccc(Cl)cc1Cl`, the half-maximal activity concentration (AC50) is 36 µM (active) [middle of 4 runs].
As to `O=C1c2ccccc2C(=O)N1SC(Cl)(Cl)Cl`, the concentration at half-maximal activity (AC50) was 35.7 µM (active).
Consider `N#CN`, for which the result was inactive.
Turning to `CCOC1Oc2ccc(OS(C)(=O)=O)cc2C1(C)C` (stereo not given), the outcome was inactive.
As to `O=[N+]([O-])c1c(Cl)c(Cl)c(Cl)c(Cl)c1Cl`, the outcome was inactive.
As to `[2H]C1([2H])[n+]2ccccc2-c2cccc[n+]2C1([2H])[2H]`, the result was inactive.
On to `C#CCN1C(=O)COc2cc(F)c(N3C(=O)C4=C(CCCC4)C3=O)cc21`, for which the result was inactive.
On to `Cc1cc(C)nc(NC(=O)NS(=O)(=O)c2ccccc2C(=O)OC2COC2)n1`, for which the outcome was inactive.
Same read-out and setting: as for `COC(=O)c1ccccc1CS(=O)(=O)NC(=O)Nc1nc(OC)cc(OC)n1`, the entry is “inactive”.
As for `Oc1ccc(Cl)cc1Cc1ccccc1`, the AC50 was 37.3 µM (active) [middle of 7 runs].
`O=[N+]([O-])/N=C1\NCCN1Cc1ccc(Cl)nc1`: the outcome was inactive.
In the case of `CCS(=O)(=O)c1cccnc1S(=O)(=O)NC(=O)Nc1nc(OC)cc(OC)n1`, the result was inactive.
The same measure, in the same setting: in the case of `CCN(CC)C(=O)SCc1ccc(Cl)cc1` it was “inactive”; in that of `O=C(O)CCCOc1ccc(Cl)cc1Cl`, “inactive”.
For the compound `N#Cc1c(Cl)c(Cl)c(Cl)c(C#N)c1Cl`, the AC50 is 3.01 µM (active).
For the compound `CCC(C)(NC(=O)c1cc(Cl)c(C)c(Cl)c1)C(=O)CCl` (stereo not given), the concentration at half-maximal activity (AC50) is 32.8 µM (active).
Regarding `Clc1ccccc1-c1nnc(-c2ccccc2Cl)nn1`, the outcome was inactive.
On to `CCc1ccc(C(=O)NN(C(=O)c2cc(C)cc(C)c2)C(C)(C)C)cc1`, for which the result was inactive.
For the compound `ClC1C(Cl)C(Cl)C(Cl)C(Cl)C1Cl` (stereo not given), the result was inactive.
As for `CCC(C)Nc1c([N+](=O)[O-])cc(C(C)(C)C)cc1[N+](=O)[O-]` (stereo not given), the outcome was inactive.
With `CC1(c2ccc(Oc3ccccc3)cc2)OC(=O)N(Nc2ccccc2)C1=O` (stereo not given), the outcome was inactive.
On the same count and under the same terms, in the case of `COP(=S)(OC)Oc1ccc(SC)c(C)c1` it was “inactive”.
On to `CCOCN(C(=O)CCl)c1c(C)cccc1CC`, for which the outcome was inactive.
As to `CC(C)(C)C(O)C(Oc1ccc(Cl)cc1)n1cncn1` (stereo not given), the outcome was inactive.
For the compound `COP(=O)(OC)OC=C(Cl)Cl`, the result was inactive.
